Screening results from PubChem.
AID923: qHTS Assay for Allosteric/Competitive Inhibitors of Caspase-1: Spectroscopic Profiling in AFC Spectral Region; compound fluorescence, AFC spectral region (405/520 nm); Potency, µM (highest dose often 57.5 µM), for inactives: top-dose fluorescence increase, hits mostly activators; 75,000 tested, 1.1% active; also: potency is read from the fitted curve at half-maximal effect; 0% is about no effect
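Titrations up to 57 uM read every 20 sec for 3 min (405/520 nm) with 50 nM caspase 1 and 5 uM Ac-WEHD-AFC, pH 7.5 HEPES buffer. Fluorescence-vs-time intercept gave baseline, scaled against on-plate AFC standard.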
4MU fluor: qHTS Assay for Spectroscopic Profiling in 4-MU Spectral Region; compound autofluorescence, 340/450 nm, 4-MU equivalents; active compounds read high; max dye-equivalent concentration, M; 59,000 tested, 11% active; AID 589, 2007; in the data active = max dye-equivalent concentration above about 10 nM; inconclusive = mostly about 1.1 nM to 9.6 nM
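Intrinsic fluorescence at 340/450 nm (ex/em) was read after 15 min at room temperature in pH 8.0, 100 mM Tris. Each compound concentration expressed as 4-MU-equivalent concentration from a six-point 4-MU standard series on each plate.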
HADH2 inh: qHTS Assay for Inhibitors of HADH2 (Hydroxyacyl-Coenzyme A Dehydrogenase, Type II); 3-hydroxyacyl-CoA dehydrogenase type-2 (Homo sapiens), Q99714; Potency, µM (highest dose often 57.1 µM), inactives show at the top dose activity change, negative = inhibition, actives largely listed as inhibitors; AID 886, 2007; recombinant HADH2, NADH fluorescence, beta-hydroxybutyryl-CoA; 73,000 tested, 3.4% active; also: potency is read from the fitted curve at half-maximal effect; % is scaled to controls: 0 for no effect and ±100 for the full control effect; nearly all actives have a fitted effect of over 60% in size
Target sequence (Q99714 whole entry, looked up, one chain of several): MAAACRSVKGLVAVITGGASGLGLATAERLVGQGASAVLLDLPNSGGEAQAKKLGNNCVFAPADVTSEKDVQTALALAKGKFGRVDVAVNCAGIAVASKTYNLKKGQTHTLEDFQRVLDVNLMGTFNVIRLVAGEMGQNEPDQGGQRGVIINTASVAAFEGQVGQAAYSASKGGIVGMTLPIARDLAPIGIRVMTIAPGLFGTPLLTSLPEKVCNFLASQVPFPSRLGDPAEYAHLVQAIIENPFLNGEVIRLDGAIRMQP
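Read-out: 360 nm excitation, 450 nm emission, kinetic over 4 min. Conditions: His-tagged human HADH2 20 nM, pH 9.0 Tris with Tween-20, 1 mM NAD+, 90 uM beta-hydroxybutyryl-CoA.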
A350 fluor: qHTS Assay for Spectroscopic Profiling in A350 Spectral Region. 59,000 tested, 11% active. max dye-equivalent concentration, M. Compound autofluorescence, 340/450 nm, Alexa 350 dye-equivalents; active compounds read high; in the data active = max dye-equivalent concentration above about 10 nM; inconclusive = mostly about 1.1 nM to 9.6 nM
HSD17B inh: qHTS Assay for Inhibitors of HSD17B4, hydroxysteroid (17-beta) dehydrogenase 4. 3-hydroxyacyl-CoA dehydrogenase type-2 (Homo sapiens), Q99714. recombinant HSD17B10, NADH fluorescence kinetic. Potency, µM (highest dose often 57.1 µM), inactives show at the highest dose activity change, negative = inhibition, hits mostly inhibitors. 75,000 tested, 7.6% active. AID 893, 2007;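 also: the protocol describes HADH2 (HSD17B10) and not the HSD17B4 of the title; potency is read from the fitted curve at half-maximal effect; % is scaled to controls: 0 for no effect and ±100 for the full control effect; nearly all actives have a fitted effect of over 70% in size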
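Activity followed as NADH fluorescence increase (ex 360, em 450 nm) every 30 seconds for 4 min, using final 90 uM beta-hydroxybutyryl CoA and 1 mM NAD+. Recombinant His-tagged enzyme, 20 nM, pH 9.0 Tris buffer, 15 min compound preincubation.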
CRE Fsk mod: Cell signaling CRE-BLA (Fsk stim). CHO CRE-bla reporter (cAMP response element driving beta-lactamase), forskolin EC10, beta-lactamase ratio. Potency, µM (titrated, usually from 38.2 µM), for the others: at the top dose activity change, negative = inhibition, usual class: activators. 71,000 tested, 2.5% active. AID 662, 2007; active = well fitted activation curve with a large enough effect in the signal ratio, with a control signal flat, not every such curve was filed as active; inconclusive = small, poorly fitted or top-dose-only effect, or effect the other way, or a change in a side signal; the % refers to the signal ratio; also: potency is read from the fitted curve at half-maximal effect; % of control where 0% means no effect
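AC50 values, positive or negative, reflect shifts in EC10 NKH 477-induced CRE-bla reporter activity in CHO cells. Incubation lasted 3 h at 37 °C before CCF4 substrate (2 h, room temperature) and ratiometric 460/530 nm reading.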
Active calls of the source: *; i = inactive; ? = inconclusive; / = no result given; [ ] = another dose, or the depositor's remark. The list is not random: actives were taken first. Their share in the collection is about 14%. Unless noted, calls follow the shape of the dose curve; as a rule, active = well fitted curve in the direction sought with a large enough effect; inconclusive = small, poorly fitted or top-dose-only effect, or another doubt; inactive = no such curve, though single readings can be large; an effect the other way counts as inactive or inconclusive.

SMILES	AID923	4MU fluor	HADH2 inh	A350 fluor	HSD17B inh	CRE Fsk mod
Cn1c(=O)c2c(nc(/C=C\c3cccc(Cl)c3)n2C)n(C)c1=O	1%	2.2e-07M*	4µM*	1.9e-07M*	0.63µM*	6%
NC(Cn1ccc(=O)c(O)c1)C(=O)O (stereo not drawn)	1%	/	/	/	2%	/
O=C1C[C@@H](O)[C@@H](O)[C@@H]2[C@H]3C(=O)N(c4ccc(F)cc4F)C(=O)[C@@H]3CC[C@@H]12	-2%[11.5 µM]	/	-4%[11.4 µM]	/	-1%[11.4 µM]	/
COC(=O)c1ccc(COc2ccc3c(C)c(C)c(=O)oc3c2C)o1	-1%	/	19%[11.4 µM]	/	10µM*	?
O=C(O)CCc1ccc(-c2ccc(F)cc2)n1Cc1ccco1	0%	?	-24%	1e-08M*	?	-6%
Cc1nc(Nc2ccccc2)c2nc(-c3ccccc3)n(CCN3CCOCC3)c2n1	-3%	/	4%	/	?	7.9µM*
O=c1c(CCc2ccccc2)nc2cnc(N3CCOCC3)nc2n1C1CC1	8%	?	14%	?	2%	?
COc1cccc(-c2ccc3ncnc(NCCc4c[nH]c5ccc(OC)cc45)c3c2)c1	3%	i	-26%	i	2%	2%
CCOC(=O)CC(=O)CSc1ccc2nnc(-c3cccc(F)c3)n2n1	-1%	?	-13%	?	?	?
COc1cc(N=c2ssnc2Cl)cc(OC)c1OC	-2%	i	0.63µM*	i	7.9µM*	18%
c1cc2c(cc1Cn1cnnn1)OCO2	0%	i	-7%	i	4%	-2%
O=c1c2ccccc2nc(-c2ccccc2)n1CCN1CCOCC1	1%	?	-15%	?	5%	8%
COc1cccc(C(=O)Nc2ccc(-c3nc4ccccc4o3)c(O)c2)c1	6%	/	4µM*	/	32µM*	8%
COc1ccc(Oc2ncc3ncc(=O)n(Cc4cccs4)c3n2)cc1	1%	i	4%	i	-5%	-7%
Nc1c(C(=O)NC2CCCCC2)c2nc3ccccc3nc2n1/N=C/c1ccco1	3%	1.9e-08M*	8%	2.6e-08M*	?	?
Cc1cnc(-c2nnc(N(C)C(=O)c3ccncc3)s2)cn1	0%	i	0%	i	-9%	-1%
CC1CCCN(c2nc3c(c(=O)[nH]c(=O)n3C)n2Cc2ccccc2Cl)C1 (stereo not drawn)	-4%	/	7%	/	20µM*	19%
Cc1noc(C)c1-c1nc(Nc2ccncc2)c2ccccc2n1	0%	i	32µM*	i	?	?
Cn1nnc2cc(NC(=O)N3CC4(C)CC3CC(C)(C)C4)ccc21 (stereo not drawn)	0%	i	-4%	?	?	-6%
O=S(=O)(c1ccccc1)N1CCC[C@@]2(CCN(c3ccncc3)C2)C1	1%	i	9%	i	11%	12%
O=C(Nc1cccnc1)c1cc(-c2cccs2)on1	2%	1.7e-08M*	4%	1.6e-08M*	-14%	-5%
Brc1ccccc1-c1nnc2sc(-c3ccc4c(c3)OCCO4)nn12	0%	i	20%	i	32µM*	?
CCC(=O)N(CCc1ccccc1C)Cc1cc2cc3c(cc2[nH]c1=O)OCO3	2%	8.8e-08M*	48%	8.2e-08M*	?	0%
O=C(NS(=O)(=O)c1ccc2c(c1)OCCO2)c1ccccc1	0%	5.6e-07M*	-1%	5.5e-07M*	-3%	-7%
Cc1ccc2[nH]c(=O)c(COC(=O)C3CCCO3)cc2c1 (stereo not drawn)	1%	1.1e-08M*	-11%	1.3e-08M*	-22%	4%
c1csc(-c2cnc3n2CCCC3)c1	-2%	i	4%	i	5%	-6%
CCOC(=O)c1sc(-c2ccccc2)cc1N	-1%	2.1e-08M*	-5%	2.1e-08M*	?	13%
C[N+](C)(C)CCOP(=O)([O-])OP(=O)(O)OCC1OC(n2ccc(N)nc2=O)C(O)C1O (stereo not drawn)	-2%	/	/	/	-1%	/
Cn1cccc1C(=O)N1CCC2(CC1)CCN(c1ncccn1)CC2	-4%	i	-3%	i	-16%	-5%
